Data from PubChem BioAssay.
Results filed as inconclusive are left out. The source made the active and inactive calls. Unless noted, how the calls were made is not given here.

Assays:
[1] = yeast TOR pathway RPL19A-GFP modulators, primary screen, cell-based, S. cerevisiae, multiplex flow cytometry (AID 1862; in the data active means percent of DMSO control GFP below about 86%;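 further: lower values mimic rapamycin by blocking the RPL19A rise seen in DMSO cells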); settings: S. cerevisiae RPL19A-GFP strain, flow cytometry fluorescence, 3 h; at 10 µM; stronger effect = lower value
[2] = modulators of MEP2-GFP levels in yeast, primary screen, S. cerevisiae, multiplex flow cytometry (AID 1867;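 active means GFP response, as percent of the DMSO control, above the screen-wide mean plus 3 SD, about 139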;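 further: median GFP channel fluorescence of barcode-gated MEP2-GFP cells measured by flow cytometry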); settings: S. cerevisiae MEP2-GFP strain, 3 h, at 10 µM, stronger effect = higher value
[3] = modulators of CIT2-GFP expression in yeast, primary screen, S. cerevisiae, GFP fusion, multiplex flow cytometry (AID 1870;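 active means percent response above a set limit, the screen-wide mean plus 3 SD, cut at about 130% in these data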;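 further: barcoded CIT2-GFP strain pooled with four other GFP strains with rapamycin as positive control; median GFP fluorescence per well over plate mean of DMSO wells so 100% = DMSO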); settings: 3 h, at 10 µM, stronger effect = higher value
[4] = modulators of LAP4-GFP expression in yeast, primary screen, S. cerevisiae, multiplex flow cytometry (AID 1873;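 active means GFP signal, as percent of the solvent control, above the screen mean plus 3 SD, about 149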); settings: 3 h, at 10 µM, stronger effect = higher value
[5] = inhibitors of CD8+ T cell-vesicle binding, pilot screen, LFA-1/ICAM-1 modulator project, MLPCN validation set, flow cytometry (AID 2523;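 active means response below a set limit, under 55% cells CD8-positive and vesicle-bound, and CD8 cells' 90th-percentile brightness under 279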;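 on vesicle binding response: mean PE anti-B7-1 fluorescence of CD8+ cells relative to row control; 100% = QL9-loaded vesicles with DMSO vehicle in the same plate row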); settings: 2C mouse CD8+ T cells, at 7 µM, stronger effect = lower value; double positive events: measured here: CD8+/vesicle+ event percentage
[6] = target: Integrin beta-1 (Homo sapiens) + Integrin alpha-4 (Homo sapiens) (UniProt P13612+P05556); assay: inhibition of HUTS-21 binding to VLA-4, pilot screen, VLA-4 allosteric modulator project, U937 cells, HUTS-21 mAb, flow cytometry, validation set (AID 2674;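 active means inhibition above 50%, about 3 SD of the validation set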;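 further: antibody binding induced by the VLA-4 ligand LDV present at three times its Kd; 0% = LDV ligand with antibody and no compound and 100% = antibody without LDV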); settings: HUTS-21 LIBS mAb binding, at 6.7 µM, stronger effect = higher value
[7] = superoxide lowering in aged yeast cells, pilot screen, validation compound set (AID 2706;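 active means superoxide response below 65% of plate, a cut near 3 SD across the whole screen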;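 further: yeast exposed to compound for one week at 30 degrees C before staining; 100% = mean of all compound wells on the same plate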); settings: S. cerevisiae aging, superoxide DHE fluorescence; at 10 µM; stronger effect = lower value
[8] = target: Beta-adrenergic receptor kinase 1 (Homo sapiens) (UniProt P25098); assay: GRK2 binders displacing RNA aptamer, biochemical, validation, human GRK2, bead flow cytometry (AID 488806;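 active means aptamer binding inhibition above 30%, about 3 SD of noise from non-fluorescent compounds; inactive means inhibition at or below 30%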); settings: bead-bound GRK2, FAM-aptamer displacement, at 10 µM, stronger effect = higher value
[9] = target: AP-2 complex subunit beta (Homo sapiens) (UniProt P63010); assay: inhibitors of arrestin peptide binding to AP2, pilot screen, biochemical, validation set, GST-AP2 beads, flow cytometry (AID 504541;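 active means inhibition above 54%, about 3 SD of non-fluorescent compounds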;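 further: AP2 carries R879A mutation and is captured from E. coli lysate; bead-bound FITC arrestin peptide fluorescence measuring arrestin peptide binding to AP2; 0% = DMSO wells and 100% = excess unlabeled arrestin peptide control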); settings: FITC arrestin peptide, at 10 µM, stronger effect = higher value
[10] = yeast V-ATPase proton transport modulators, S. cerevisiae, pHLuorin, HTS validation (AID 504600; in the data active means response above about 15%;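 further: plate controls were DMSO for no effect and reference compound for full effect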); settings: S. cerevisiae pHLuorin cytosolic pH, at 10 µM, stronger effect = higher value
[11] = system: anti-desmoglein-3 scFv antibody binding to human DSG3; assay: inhibitors of anti-DSG3 scFv binding to DSG3, pilot screen, biochemical, validation compound set, bead-based, flow cytometry (AID 588368;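 active means binding below the plate cutoff, the plate median minus 3 SD, with a reading above zero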;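 further: signal is the median channel fluorescence of bead-bound GFP antibody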); settings: Protein G beads, DSG3-Fc, scFv-GFP binding, at 10 µM, stronger effect = lower value
[12] = target: Lethal factor (Bacillus anthracis) (UniProt P15917); assay: Lethal factor protease inhibitors, Bacillus anthracis, multiplex microsphere cleavage assay, validation set (AID 588461); settings: flow cytometry, at 10 µM, stronger effect = higher value
[13] = inhibitors of fungal efflux pumps CDR1, CDR2, MDR1, pilot screen, validation compound set, multiplex, phenotypic (AID 588506;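 active means efflux inhibition above 0.42, the validation set average plus 4 SD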;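 further: Nile Red retained in cells so higher fluorescence means more efflux inhibition; 0 = negative control wells and 1 = enniatin B 25 µM full block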); settings: S. cerevisiae pump-expressing triplex, Nile Red efflux flow cytometry; at 10 µM; stronger effect = higher value
[14] = target: ATP-binding cassette sub-family B member 6 (Homo sapiens) (UniProt Q9NP58); assay: ABCB6 transporter inhibitors, pilot screen, K562-ABCB6 cells, flow cytometry, validation set (AID 588550;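 active means inhibition above the screen-wide mean plus 3 SD, about 51%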;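 further: 0% = DMSO wells and 100% = benzethonium chloride 70 µM positive control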); settings: K562-ABCB6 porphyrin accumulation, 1 h, at 10 µM, stronger effect = higher value
[15] = promoters of myeloid differentiation in arrested cells, primary screen, cell-based, GFP/MAC1 double positive, flow cytometry, validation set (AID 588685;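 active means differentiation response of at least 50%, scaled between solvent and reference control, from cells with both markers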;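 further: compound exposure lasts four days before antibody staining and flow analysis; 0% = DMSO wells and 100% = 5 µM fulvestrant positive control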); settings: ER-HoxA9 marrow cells, stronger effect = higher value
[16] = system: Botulinum neurotoxin type F light chain protease (Clostridium botulinum); assay: Botulinum neurotoxin type F light chain protease inhibition, multiplex microsphere flow cytometry, validation set (AID 588459); settings: multiplex microsphere protease substrate cleavage assay, at 10 µM, stronger effect = higher value
[17] = target: Botulinum neurotoxin type A (Clostridium botulinum) (UniProt P0DPI0); assay: BoNT/A light chain protease inhibitors, biochemical, multiplex microsphere flow cytometry, validation set (AID 588460); settings: at 10 µM, stronger effect = higher value
[18] = RPL19A-GFP modulators, yeast TOR pathway, confirmation, cell-based, S. cerevisiae, flow cytometry, cherry picks, mother/daughter gates (AID 2270;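 active means GFP response below 50% of the DMSO control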); settings: S. cerevisiae RPL19A-GFP strain, 3 h, at 10 µM, stronger effect = lower value, 100 = same GFP as DMSO wells
[19] = LAP4-GFP expression modulators in yeast, confirmation, cell-based, cherry picks, flow cytometry, mother/daughter gates (AID 2271;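 active means GFP response above 150% of the DMSO control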;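 further: ratio of sample to DMSO plate mean so 100% equals DMSO level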); settings: S. cerevisiae LAP4-GFP strain, 3 h, at 10 µM, stronger effect = higher value
[20] = modulators of CIT2-GFP expression in yeast, confirmation, S. cerevisiae, GFP fusion, cherry picks, mother/daughter gates (AID 2274;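 active means GFP response above 150% of the DMSO level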); settings: S. cerevisiae CIT2-GFP strain, flow cytometry, 3 h, at 10 µM, stronger effect = higher value
[21] = measured here: daughter cell gate
[22] = measured here: mother cell gate
[23] = measured here: daughter cell gate response
[24] = measured here: mother cell gate response

Sequence of Beta-adrenergic receptor kinase 1 (Homo sapiens) (P25098 whole entry, looked up): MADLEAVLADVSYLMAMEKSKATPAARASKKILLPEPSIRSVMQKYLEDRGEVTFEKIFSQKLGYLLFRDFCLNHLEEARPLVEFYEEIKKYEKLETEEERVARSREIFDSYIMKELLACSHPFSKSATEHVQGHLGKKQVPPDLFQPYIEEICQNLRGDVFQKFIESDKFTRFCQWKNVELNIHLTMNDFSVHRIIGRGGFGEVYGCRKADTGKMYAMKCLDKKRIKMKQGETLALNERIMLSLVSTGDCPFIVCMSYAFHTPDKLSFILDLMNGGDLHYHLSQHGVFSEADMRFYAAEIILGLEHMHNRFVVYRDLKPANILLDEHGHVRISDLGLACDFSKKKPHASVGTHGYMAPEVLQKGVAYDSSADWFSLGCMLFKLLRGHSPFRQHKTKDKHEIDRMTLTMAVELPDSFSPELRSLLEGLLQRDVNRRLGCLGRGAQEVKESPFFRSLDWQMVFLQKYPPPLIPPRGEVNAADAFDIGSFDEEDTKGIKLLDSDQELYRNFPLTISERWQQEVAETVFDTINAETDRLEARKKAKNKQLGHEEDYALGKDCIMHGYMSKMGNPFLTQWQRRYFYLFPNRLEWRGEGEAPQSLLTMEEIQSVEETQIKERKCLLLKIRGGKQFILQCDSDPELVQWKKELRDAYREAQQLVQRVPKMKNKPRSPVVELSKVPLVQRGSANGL
Sequence of AP-2 complex subunit beta (Homo sapiens) (P63010 whole entry, looked up, one chain of several): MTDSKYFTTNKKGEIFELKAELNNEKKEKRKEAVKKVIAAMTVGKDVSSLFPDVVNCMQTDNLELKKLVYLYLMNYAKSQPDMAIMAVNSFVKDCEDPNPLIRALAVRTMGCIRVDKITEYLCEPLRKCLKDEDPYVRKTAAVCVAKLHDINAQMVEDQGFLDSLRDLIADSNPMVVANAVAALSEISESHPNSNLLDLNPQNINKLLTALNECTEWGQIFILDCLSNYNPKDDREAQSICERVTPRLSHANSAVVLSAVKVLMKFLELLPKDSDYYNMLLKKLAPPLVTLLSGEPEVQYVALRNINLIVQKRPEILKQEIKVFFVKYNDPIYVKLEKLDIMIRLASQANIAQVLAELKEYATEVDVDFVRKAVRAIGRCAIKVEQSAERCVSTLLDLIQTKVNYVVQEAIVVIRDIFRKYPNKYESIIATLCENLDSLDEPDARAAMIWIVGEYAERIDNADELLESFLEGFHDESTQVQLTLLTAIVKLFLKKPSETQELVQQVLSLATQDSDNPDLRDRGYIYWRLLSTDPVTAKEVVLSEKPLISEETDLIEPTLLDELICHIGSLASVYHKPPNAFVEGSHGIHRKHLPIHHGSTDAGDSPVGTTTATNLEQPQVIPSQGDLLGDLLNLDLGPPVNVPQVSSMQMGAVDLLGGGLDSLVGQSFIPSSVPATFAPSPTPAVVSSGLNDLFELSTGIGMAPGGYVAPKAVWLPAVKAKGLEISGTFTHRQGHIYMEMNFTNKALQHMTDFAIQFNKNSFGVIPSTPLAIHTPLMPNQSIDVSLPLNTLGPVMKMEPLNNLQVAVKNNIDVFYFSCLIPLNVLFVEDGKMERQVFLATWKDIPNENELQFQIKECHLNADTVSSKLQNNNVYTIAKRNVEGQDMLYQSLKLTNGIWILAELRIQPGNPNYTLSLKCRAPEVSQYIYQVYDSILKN
Sequence of Lethal factor (Bacillus anthracis) (P15917 whole entry, looked up): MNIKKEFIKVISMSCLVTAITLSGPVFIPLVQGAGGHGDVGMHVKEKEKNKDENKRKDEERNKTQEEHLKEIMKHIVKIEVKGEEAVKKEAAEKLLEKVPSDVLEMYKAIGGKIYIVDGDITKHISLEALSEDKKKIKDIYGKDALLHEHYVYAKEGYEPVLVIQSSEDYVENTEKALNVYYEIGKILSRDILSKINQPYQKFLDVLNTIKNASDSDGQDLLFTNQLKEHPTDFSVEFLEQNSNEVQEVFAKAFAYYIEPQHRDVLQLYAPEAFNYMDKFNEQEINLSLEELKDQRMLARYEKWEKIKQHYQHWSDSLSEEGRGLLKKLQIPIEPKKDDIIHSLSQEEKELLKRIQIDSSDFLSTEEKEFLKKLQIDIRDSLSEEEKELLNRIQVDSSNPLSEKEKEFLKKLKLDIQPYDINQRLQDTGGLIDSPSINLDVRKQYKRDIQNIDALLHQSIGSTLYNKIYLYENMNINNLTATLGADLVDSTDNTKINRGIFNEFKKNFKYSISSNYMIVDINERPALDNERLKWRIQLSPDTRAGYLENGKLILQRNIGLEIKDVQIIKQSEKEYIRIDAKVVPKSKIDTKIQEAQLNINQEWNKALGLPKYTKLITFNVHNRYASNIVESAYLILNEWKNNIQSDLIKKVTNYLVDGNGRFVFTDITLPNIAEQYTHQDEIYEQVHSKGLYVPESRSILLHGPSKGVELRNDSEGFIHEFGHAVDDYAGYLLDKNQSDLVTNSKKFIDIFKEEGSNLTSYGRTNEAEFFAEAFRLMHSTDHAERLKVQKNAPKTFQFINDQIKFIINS
Sequence of Botulinum neurotoxin type A (Clostridium botulinum) (P0DPI0 whole entry, looked up): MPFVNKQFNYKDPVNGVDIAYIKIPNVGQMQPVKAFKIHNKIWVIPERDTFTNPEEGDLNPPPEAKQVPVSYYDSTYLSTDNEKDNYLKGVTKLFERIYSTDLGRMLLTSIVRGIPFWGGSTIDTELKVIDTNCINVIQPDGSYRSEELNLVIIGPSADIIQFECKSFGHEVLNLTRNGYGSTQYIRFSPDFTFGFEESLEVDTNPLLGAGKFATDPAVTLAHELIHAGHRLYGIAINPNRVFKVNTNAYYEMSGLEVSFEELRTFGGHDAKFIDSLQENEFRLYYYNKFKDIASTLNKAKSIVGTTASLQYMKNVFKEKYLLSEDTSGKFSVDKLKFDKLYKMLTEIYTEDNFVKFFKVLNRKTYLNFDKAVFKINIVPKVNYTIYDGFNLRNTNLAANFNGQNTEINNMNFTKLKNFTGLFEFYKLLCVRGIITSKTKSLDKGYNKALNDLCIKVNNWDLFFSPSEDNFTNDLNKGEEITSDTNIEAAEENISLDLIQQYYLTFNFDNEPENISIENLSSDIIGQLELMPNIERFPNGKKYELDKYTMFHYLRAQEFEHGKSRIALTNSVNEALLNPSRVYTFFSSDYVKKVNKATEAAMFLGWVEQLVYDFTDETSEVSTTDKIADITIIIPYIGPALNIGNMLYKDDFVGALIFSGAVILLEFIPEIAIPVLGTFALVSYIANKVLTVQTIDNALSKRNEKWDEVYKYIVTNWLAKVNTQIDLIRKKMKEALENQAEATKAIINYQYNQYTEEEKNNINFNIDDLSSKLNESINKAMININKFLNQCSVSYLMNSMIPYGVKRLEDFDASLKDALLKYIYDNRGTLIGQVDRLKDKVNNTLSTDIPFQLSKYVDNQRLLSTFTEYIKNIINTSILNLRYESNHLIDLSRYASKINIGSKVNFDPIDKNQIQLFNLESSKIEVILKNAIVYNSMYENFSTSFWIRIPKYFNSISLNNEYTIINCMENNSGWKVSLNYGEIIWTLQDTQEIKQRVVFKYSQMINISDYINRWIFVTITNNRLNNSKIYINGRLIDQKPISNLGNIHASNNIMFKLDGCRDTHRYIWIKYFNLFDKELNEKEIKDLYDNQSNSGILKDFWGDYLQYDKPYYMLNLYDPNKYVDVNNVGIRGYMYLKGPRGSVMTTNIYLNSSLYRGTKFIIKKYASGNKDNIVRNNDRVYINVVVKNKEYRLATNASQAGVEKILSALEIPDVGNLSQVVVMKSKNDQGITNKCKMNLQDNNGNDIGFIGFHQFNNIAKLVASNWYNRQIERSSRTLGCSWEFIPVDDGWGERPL
Sequence of ATP-binding cassette sub-family B member 6 (Homo sapiens) (Q9NP58 whole entry, looked up): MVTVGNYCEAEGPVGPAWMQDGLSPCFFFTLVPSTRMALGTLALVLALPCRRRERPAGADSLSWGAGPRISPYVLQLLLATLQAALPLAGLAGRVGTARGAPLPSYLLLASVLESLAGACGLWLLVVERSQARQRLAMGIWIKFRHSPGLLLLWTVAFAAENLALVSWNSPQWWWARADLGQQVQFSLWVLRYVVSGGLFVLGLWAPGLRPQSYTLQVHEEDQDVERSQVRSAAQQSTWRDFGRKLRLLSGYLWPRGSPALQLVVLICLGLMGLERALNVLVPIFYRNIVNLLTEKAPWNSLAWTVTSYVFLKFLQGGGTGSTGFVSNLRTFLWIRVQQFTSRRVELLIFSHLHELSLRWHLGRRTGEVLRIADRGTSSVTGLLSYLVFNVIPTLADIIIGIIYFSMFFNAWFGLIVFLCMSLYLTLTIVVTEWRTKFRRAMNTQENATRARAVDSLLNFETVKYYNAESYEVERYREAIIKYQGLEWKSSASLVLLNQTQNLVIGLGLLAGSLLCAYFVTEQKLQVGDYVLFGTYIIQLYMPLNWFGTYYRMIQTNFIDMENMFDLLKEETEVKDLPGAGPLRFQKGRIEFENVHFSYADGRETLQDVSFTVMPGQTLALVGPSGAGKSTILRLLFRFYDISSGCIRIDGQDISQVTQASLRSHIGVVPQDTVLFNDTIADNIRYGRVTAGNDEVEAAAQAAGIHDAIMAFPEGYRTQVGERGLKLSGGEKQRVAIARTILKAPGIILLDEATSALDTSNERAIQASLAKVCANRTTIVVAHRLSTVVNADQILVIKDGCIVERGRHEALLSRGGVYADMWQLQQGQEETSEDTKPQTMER

O=C(CCCN1CCC2(CC1)C(=O)NCN2c1ccccc1)c1ccc(F)cc1
inactive: percent of DMSO control GFP [1] 98.9% | GFP response vs DMSO [2] 95.7% | percent response of DMSO control [3] 102% | GFP response vs DMSO [4] 110% | vesicle binding response [5] 187% | inhibition [6] 8.25% | superoxide response (% of plate) [7] 85.3% | aptamer binding inhibition [8] -1% | inhibition [9] -9.7% | response [10] 1.45% | binding (% of control) [11] 103% | inhibition [12] 0.5% | efflux inhibition (fraction of control) [13] 0.12 | inhibition [14] -1% | differentiation response [15] 3.88%
62.6%: double positive events [5]

C[N+]1(C)CCN(c2ccccc2)CC1
inactive: percent of DMSO control GFP [1] 103% | GFP response vs DMSO [2] 94.8% | percent response of DMSO control [3] 107% | GFP response vs DMSO [4] 87.3% | vesicle binding response [5] 172% | inhibition [6] -1.17% | superoxide response (% of plate) [7] 93.3% | aptamer binding inhibition [8] 0% | inhibition [9] -8.27% | response [10] 1.95% | binding (% of control) [11] 100% | inhibition [16] -7.6% | inhibition [17] -1% | inhibition [12] -6.3% | efflux inhibition (fraction of control) [13] -0.2 | inhibition [14] 12% | differentiation response [15] -14.7%
53.4%: double positive events [5]

CCN(CC)CCOC(=O)C(O)(c1ccccc1)c1ccccc1
inactive: percent of DMSO control GFP [1] 102% | GFP response vs DMSO [2] 108% | percent response of DMSO control [3] 96.5% | GFP response vs DMSO [4] 92.6% | vesicle binding response [5] 152% | inhibition [6] 2.93% | superoxide response (% of plate) [7] 90.4% | aptamer binding inhibition [8] 2% | inhibition [9] 0.48% | response [10] -1.11% | binding (% of control) [11] 108% | inhibition [16] -2% | inhibition [17] -0.9% | inhibition [12] -5.6% | efflux inhibition (fraction of control) [13] -0.095 | inhibition [14] -101% | differentiation response [15] 7.13%
62%: double positive events [5]

O=C(O)CCCc1ccc(N(CCCl)CCCl)cc1
inactive: percent of DMSO control GFP [1] 101% | GFP response vs DMSO [2] 103% | percent response of DMSO control [3] 98.8% | GFP response vs DMSO [4] 97.4% | vesicle binding response [5] 148% | inhibition [6] 23.1% | superoxide response (% of plate) [7] 93.9% | aptamer binding inhibition [8] 4% | inhibition [9] 1.29% | response [10] -5.67% | binding (% of control) [11] 105% | inhibition [16] -4% | inhibition [17] -2.1% | inhibition [12] -3.4% | inhibition [14] 8% | differentiation response [15] 17.6%
active: efflux inhibition (fraction of control) [13] 0.48
63.4%: double positive events [5]

O=C(O)c1[nH]c(=O)[nH]c(=O)c1F
inactive: GFP response vs DMSO [18] 96.9% | GFP response relative to DMSO [19] 100% | GFP response, % of DMSO [20] 100%
100%: GFP response relative to DMSO [19, 24] | GFP response, % of DMSO [20, 22]
99.3%: GFP response, % of DMSO [20, 21]
97.6%: GFP response vs DMSO [18, 21]
97.5%: GFP response relative to DMSO [19, 23]
95.6%: GFP response vs DMSO [18, 22]

CCN(CC)c1ccc(/C=C/[N+](=O)[O-])cc1
132%: GFP response relative to DMSO [19, 24]
inactive: GFP response vs DMSO [18] 99.5% | GFP response relative to DMSO [19] 130% | GFP response, % of DMSO [20] 104%
106%: GFP response, % of DMSO [20, 21]
101%: GFP response vs DMSO [18, 21]
131%: GFP response relative to DMSO [19, 23]
100%: GFP response vs DMSO [18, 22] | GFP response, % of DMSO [20, 22]
